Bioassay records as filed in PubChem.
Compounds with a hit are over-represented: about 4.2% of the library has one in this group of screens.
DAX1 StAR inh – DAX1 (NR0B1) inhibition, primary screen; HEK293T StAR-luciferase reporter, SF-1/DAX-1 repression relief; inhibition, % at 6.8 µM; 370,000 compounds, 1.1% hits; AID 652010;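 active = inhibition above the mean over all tested compounds plus 3 SD, cut at about 3.6% in these data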;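 also: 0% = DAX-1 cells with DMSO and 100% = cells lacking DAX-1 with DMSO; higher inhibition means more luminescence from relief of DAX-1 repression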
ssDAF-12 act – S. stercoralis DAF-12 activation, primary screen. HEK293 ssDAF-12/GRIP1 lit1-tk-luc reporter, luminescence; % of 3 µM dafachronic acid response. activation, % at 6.8 µM. 370,000 compounds, 1% hits. AID 652126;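 active = activation above the mean over all tested compounds plus 3 SD, cut at about 0.9% in these data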;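 also: 0% = DMSO-only wells and 100% = 3 µM delta7-dafachronic acid wells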
hgDAF12 agonist – activates the H. glycines DAF-12 receptor ligand-binding domain. HEK293 GAL4-hgDAF12 UAS-luciferase reporter, agonist luminescence; normalized to butyrate control. activation, % at 6.8 µM. 370,000 compounds, 1.8% hits;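 active = activation above a cutoff set at the mean of all screened compounds plus 3 SD, cut at about 10% in these data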;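 also: 0% = DMSO wells and 100% = sodium butyrate wells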
hcDAF-12 act – H. contortus DAF-12 activation, primary screen; 370,000 compounds, 1.4% hits; AID 652067; HEK293 hcDAF-12 lit1-tk-luc reporter, luminescence; 0% DMSO, 100% Δ7-dafachronic acid; activation, % at 6.8 µM;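 active = activation above the mean of all tested compounds plus 3 SD, cut at about 5.5% in these data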;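 also: 100% = response to 3 µM Δ7-dafachronic acid high control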
SMARCA2 activ – activators of SMARCA2 function. activation, % at 9.1 µM. 370,000 compounds, 1% hits. MG213 cells, MMTV-luciferase reporter, dexamethasone, overnight. AID 652017; in the data active = activation above about 7.8%;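 also: 0% = vehicle wells and 100% = reference activator wells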
* hit, by the source's call.

For CCN(CC)C(=S)SCC(=O)c1ccccc1 the results were DAX1 StAR inh 2, ssDAF-12 act 0, hgDAF12 agonist 11*, hcDAF-12 act 2 and SMARCA2 activ 5.
For CN(C(=O)c1ccco1)c1nc(-c2ccccc2)cs1 the results were DAX1 StAR inh 3.7*, ssDAF-12 act 0, hgDAF12 agonist 11*, hcDAF-12 act 5.9* and SMARCA2 activ 5.
Screening O=C(NCCc1c[nH]c2ccccc12)OCc1cn(Cc2c(F)cccc2F)nn1 returned DAX1 StAR inh 0, ssDAF-12 act -1, hgDAF12 agonist 1, hcDAF-12 act -3 and SMARCA2 activ 1.
`COc1ccc(C)cc1Nc1nc(-c2c[nH]c3ccccc23)cs1` gave DAX1 StAR inh -1, ssDAF-12 act 0, hgDAF12 agonist -3, hcDAF-12 act 5.8* and SMARCA2 activ 0.
For N#Cc1ccc(-c2nc3c4ccccc4ccn3c2Cc2ccsc2)cc1 the results were DAX1 StAR inh 0, ssDAF-12 act 1.5*, hgDAF12 agonist 3, hcDAF-12 act 3 and SMARCA2 activ 2.
Screening CCc1noc(C)c1C(=O)Nc1nc2ccc(S(C)(=O)=O)cc2s1 returned DAX1 StAR inh 2, ssDAF-12 act -1, hgDAF12 agonist 6, hcDAF-12 act 1 and SMARCA2 activ -1.
`CCn1c(SCC(=O)c2cc(OC)ccc2OC)nnc1C(C)C` gave DAX1 StAR inh 1, ssDAF-12 act 1.2*, hgDAF12 agonist 3, hcDAF-12 act 3 and SMARCA2 activ -1.
For O=C(Nc1nc(-c2ccccn2)cs1)c1ccc2c(c1)OCCO2 the results were DAX1 StAR inh 3.8*, ssDAF-12 act 0, hgDAF12 agonist 11*, hcDAF-12 act 1 and SMARCA2 activ 4.
`Cc1ccc2c(c1C)NC(=O)C21N2CCCC2C(C(=O)c2ccc3ccccc3c2)C12C(=O)Nc1ccccc12` (stereo unspecified) gave DAX1 StAR inh -1, ssDAF-12 act 1.1*, hgDAF12 agonist 2, hcDAF-12 act 3 and SMARCA2 activ -6.
Screening COc1ccc(CN(C)CC#Cc2ccccc2)c(OC)c1 returned DAX1 StAR inh -2, ssDAF-12 act -1, hgDAF12 agonist 1, hcDAF-12 act 0 and SMARCA2 activ -4.
OC(CN1CCOCC1)Cn1c2ccccc2c2ccccc21 (stereo unspecified) was read as DAX1 StAR inh 0, ssDAF-12 act 0, hgDAF12 agonist 0, hcDAF-12 act -2 and SMARCA2 activ 0.
`Cc1ccc(NC(=O)CN2CCN(S(=O)(=O)c3ccc4c(c3)OCCO4)CC2)c(C)c1` gave DAX1 StAR inh 0, ssDAF-12 act -2, hgDAF12 agonist 0, hcDAF-12 act -1 and SMARCA2 activ -3.
Screening CCCCCCCc1ccc(-c2ccc(O)cc2)nc1 returned DAX1 StAR inh 1, ssDAF-12 act -1, hgDAF12 agonist 12*, hcDAF-12 act 2 and SMARCA2 activ 2.
For Cc1ccc(-n2c(Cc3cccs3)nnc2SCC(=O)Nc2ccc(OCc3ccccc3)cc2)cc1 the results were DAX1 StAR inh -2, ssDAF-12 act -2, hgDAF12 agonist 2, hcDAF-12 act 0 and SMARCA2 activ -6.
Screening COc1cc(/C=C/c2nc3ccccc3c(=O)[nH]2)cc(OC)c1OC returned DAX1 StAR inh 0, ssDAF-12 act -1, hgDAF12 agonist 5, hcDAF-12 act -1 and SMARCA2 activ 0.
Cc1ccc(-c2nnc(SCC(=O)Nc3ccc4c(c3)OCCO4)n2-c2ccc(C)cc2)cc1 was read as DAX1 StAR inh 0, ssDAF-12 act -1, hgDAF12 agonist 4, hcDAF-12 act -2 and SMARCA2 activ -5.
For C=CCN1C=C(C(=O)OCC)C(=O)CC1 the results were DAX1 StAR inh 0, ssDAF-12 act -1, hgDAF12 agonist 4, hcDAF-12 act -1 and SMARCA2 activ -3.
Screening COC(=O)c1ccc(NN=Nc2ccc(C)cc2)cc1 returned DAX1 StAR inh 3, ssDAF-12 act 1, hgDAF12 agonist 11*, hcDAF-12 act 6.0* and SMARCA2 activ 2.
For O=[N+]([O-])c1ccccc1S(=O)(=O)Oc1ccc(/C=N/n2cnnc2)cc1 the results were DAX1 StAR inh -1, ssDAF-12 act 1.2*, hgDAF12 agonist 8, hcDAF-12 act 3 and SMARCA2 activ 7.
